# The whole screen tested about 2,300 compounds, of which about 330 (14%) showed activity.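 Rule for the calls: active = median modified Z-score above 1.96; inactive = 1.96 or below.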 Only a sample is shown.
# Test system: HepG2 Srxn1-GFP reporter cells (+30 nM CDDO-Me)
# Experiment: Srxn1-GFP intensity median modified Z-score relative to plate median; higher = stronger NRF2 / oxidative stress reporter activation, active = hit call of the paper
# Conditions: 10 µM; exposure time: 24h
# Procedure, shortened: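 HepG2 Srxn1-GFP BAC reporter cells (20,000 per well, 96-well plates) were co-exposed to an NRF2 activator at 30 nM and compound at 10 μM (≤0.1% DMSO) for 24 h in three replicate plates. After formaldehyde fixation and Hoechst staining, confocal images were analysed per cell for cytoplasmic GFP, excluding images with under 100 cells. The value is the median over replicates of the per-plate modified Z-score of GFP intensity. Scaling used 1.4826 × median absolute deviation.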
row,Compound,Srxn1-GFP intensity median modified Z-score
1,CCOC(=O)NN=c1[nH]ncc2ccccc12 [euspeclibcmpd1066],0.23 (inactive)
2,CCCCCCCCCCCCCCCCC(C(=O)O)C(O)(CC(=O)O)C(=O)O (stereo unspecified) [euspeclibcmpd1735],3.83 (active)
3,CC(C)c1c(O)c(-c2cc3c(c(C(C)C)c2O)CCC2C(C)(C)CCC[C@]32C)cc2c1CCC1C(C)(C)CCC[C@]21C (stereo partly specified) [euspeclibcmpd1653],-0.248 (inactive)
4,CC(=O)O/C1=C2\C(C)[C@@H](OC(=O)C(O)[C@@H](NC(=O)c3ccccc3)c3ccccc3)C[C@@](O)([C@@H](OC(=O)c3ccccc3)C3[C@](C)(C1=O)[C@@H](O)C[C@H]1OC[C@@]31OC(C)=O)C2(C)C (stereo partly specified) [euspeclibcmpd631],0.274 (inactive)
5,O=C(OCC(O)CO)c1ccccc1N=c1cc[nH]c2cc(Cl)ccc12 (stereo unspecified) [euspeclibcmpd1054],4.38 (active)
6,CC(C)(O)[C@@H]1CC[C@](C)([C@H]2[C@@H](O)C[C@@]3(C)C4C[C@H](O[C@@H]5O[C@H](CO)[C@@H](O)[C@H](O)[C@H]5O)C5C(C)(C)[C@@H](O[C@@H]6OC[C@@H](O)[C@H](O)[C@H]6O)CC[C@@]56C[C@@]46CC[C@]23C)O1 (stereo partly drawn) [euspeclibcmpd1691],-0.304 (inactive)
7,OCc1cc(O)c2c(O)c3c(O)cccc3c([C@@H]3O[C@H](CO)[C@@H](O)[C@H](O)[C@H]3O)c2c1 [euspeclibcmpd1140],-0.523 (inactive)
8,C[C@H]1[C@H](OC(=O)CCC(=O)O)O[C@@H]2O[C@]3(C)CC[C@H]4[C@H](C)CC[C@@H]1[C@@]24OO3 [euspeclibcmpd985],11 (active)
9,O=C(O)C1CSCN1C(O)c1ccc(O)[nH]1 (stereo not drawn) [euspeclibcmpd1087],-0.1 (inactive)
10,O=C(O)c1ccc2c(c1)OCO2 [euspeclibcmpd1566],-0.239 (inactive)
11,COC(C)(C)CCC[C@H](C)C=CC=C(C)CC(=O)OC(C)C [euspeclibcmpd1162],0.521 (inactive)
12,O=c1cc(-c2cc(O)c(O)c(O)c2)oc2cc(O)cc(O)c12 [euspeclibcmpd1548],-0.459 (inactive)
13,COC(=O)C[C@H]1C(C)(C)[C@@H](O)C2CC3=C4C=C(OC)O[C@@H](c5ccoc5)[C@]4(C)CCC3[C@@]1(C)C2=O (stereo partly specified) [euspeclibcmpd1395],1.94 (inactive)
14,Cc1c(N=c2[nH]cccc2C(=O)O)cccc1C(F)(F)F [euspeclibcmpd1313],0.328 (inactive)
15,CCCCCCCC/C=C/CCCCCCCCOP(=O)(O)OCC[N+](C)(C)C [euspeclibcmpd1773],1.28 (inactive)
16,N[C@@H]1[C@@H](O)[C@H](O)[C@@H](CO)O[C@H]1O [euspeclibcmpd140],0.0216 (inactive)
17,NCCc1cc[nH]n1 [euspeclibcmpd614],1.24 (inactive)
18,Cc1ccsc1C=CC1=NCCCN1C [euspeclibcmpd638],0.449 (inactive)
19,COc1ccc(-c2cc(=O)c3c(O)c(OC)c(OC)c(OC)c3o2)cc1 [euspeclibcmpd2317],0.184 (inactive)
20,COCCCOc1cc(C[C@@H](C[C@H](N)[C@@H](O)CC(C(=O)NCC(C)(C)C(N)=O)C(C)C)C(C)C)ccc1OC (stereo partly drawn) [euspeclibcmpd873],0.194 (inactive)
21,OC[C@H]1O[C@H](O[C@H]2[C@H](O)[C@@H](O)[C@H](O)O[C@@H]2CO)[C@H](O)[C@@H](O)[C@@H]1O [euspeclibcmpd2088],-0.629 (inactive)
22,Cc1noc(C)c1S(=O)(=O)N1CCN(C(=O)C2=COCCO2)CC1,1.2 (inactive)

row,Compound,Srxn1-GFP intensity median modified Z-score
1,Cc1ccc(-n2c(C)cc(C(=O)COC(=O)C3CC4C=CC3C4)c2C)cc1C (stereo unspecified),0.589 (inactive)
2,CNS(=O)(=O)Cc1ccc2[nH]cc(CCN(C)C)c2c1 [euspeclibcmpd759],-0.145 (inactive)
3,C=C1C[C@]23C[C@@]1(O)CC[C@H]2[C@@]12C=C[C@H](O)[C@@](C)(C(=O)O1)[C@H]2C3C(=O)O (stereo partly drawn) [euspeclibcmpd1408],0.616 (inactive)
4,CCn1cc(N(CC(C)C)S(=O)(=O)CCC2CCOCC2)cn1,1.44 (inactive)
5,COCCOC(=O)C1=C(C)N=C(C)C(C(=O)OC(C)C)C1c1cccc([N+](=O)[O-])c1 (stereo not drawn) [euspeclibcmpd585],0.492 (inactive)
6,CC(=O)O[C@]1(C(C)=O)CCC2C3CC(C)=C4CC(=O)CC[C@]4(C)C3CC[C@@]21C (stereo partly drawn) [euspeclibcmpd178],-0.198 (inactive)
7,CCCCCC(=O)O[C@]1(C(C)=O)CCC2C3CC=C4CC(=O)CC[C@]4(C)C3CC[C@@]21C (stereo partly specified) [euspeclibcmpd155],13.5 (active)
8,CCC(C)C1NC(=O)C(CCN)NC(=O)C(NC(=O)C(CCN)NC(=O)C(NC(=O)C(CCN)NC(=O)CCCCC(C)C)C(C)O)CCNC(=O)C(C(C)O)NC(=O)C(CCN)NC(=O)C(CCN)NC(=O)C(C(C)CC)NC1=O (stereo unspecified) [euspeclibcmpd887],0.477 (inactive)
9,COc1ccc(SCC(=O)c2ccc(O)cc2O)cc1,1.51 (inactive)
10,CN(C)CCC=C1c2ccccc2CCc2ccccc21 [euspeclibcmpd21],0.287 (inactive)
11,NCCCCS(=O)(=O)O,10.1 (active)
12,O=C(CCCN1CCN(c2ccccn2)CC1)c1ccc(F)cc1 [euspeclibcmpd1317],0.00738 (inactive)
13,O=C(c1ccc(COc2ccc(Cl)cc2)cc1)N1CCN(Cc2ccc3c(c2)OCO3)CC1,1.17 (inactive)
14,CCOc1ccc2ccccc2c1C(=O)NC1C(=O)N2C1SC(C)(C)C2C(=O)O (stereo unspecified) [euspeclibcmpd2391],-0.175 (inactive)
15,C[C@]12CCC3c4ccc(OC(=O)c5ccccc5)cc4CCC3C1CC[C@@H]2O (stereo partly specified) [euspeclibcmpd412],0.298 (inactive)
16,N=c1[nH]cnc2[nH]cnc12 [euspeclibcmpd349],-0.183 (inactive)
17,CC(=O)C1CCC2C3CC=C4CC(=O)CC[C@]4(C)C3CC[C@]12C (stereo partly specified) [euspeclibcmpd251],2.27 (active)
18,COc1cc(C(=O)NCc2ccc(OCCN(C)C)cc2)cc(OC)c1OC [euspeclibcmpd309],0.482 (inactive)
19,COC(=O)/C=C/C(C)=C/C=C/C(C)=C/C=C/C=C(C)/C=C/C=C(C)/C=C/C(=O)O [euspeclibcmpd2376],-0.19 (inactive)
20,COC(=O)C1OC(=O)C2OC23C1(C)CCC1C2(C)CCC(=O)C(C)(C)C2CC(OC(C)=O)C13C (stereo unspecified) [euspeclibcmpd1948],-0.0565 (inactive)
21,CC1(C)NC(=O)N(c2ccc([N+](=O)[O-])c(C(F)(F)F)c2)C1=O [euspeclibcmpd654],0.519 (inactive)
22,C[C@@H]1CC[C@H]2C(C)(C)C3CC12CC[C@@]3(C)O (stereo partly drawn) [euspeclibcmpd1468],-0.304 (inactive)

row,Compound,Srxn1-GFP intensity median modified Z-score
1,COc1c(O)c(C)c(C=CCCCCCCCCO)c(O)c1OC [euspeclibcmpd1216],-0.228 (inactive)
2,Clc1cccc(Cn2cc(-c3cnn(Cc4cccc(Cl)c4)c3)cn2)c1,1.3 (inactive)
3,CC(=O)Oc1cccc2c1C(=O)c1c(OC(C)=O)cc(C(=O)O)cc1C2=O [euspeclibcmpd1072],4.68 (active)
4,CN1C(C(=O)N=c2cccc[nH]2)C(=O)c2ccccc2S1(=O)=O (stereo unspecified) [euspeclibcmpd238],-0.406 (inactive)
5,CC[C@H]1OC(=O)C(C)[C@@H](O[C@H]2C[C@@](C)(OC)[C@@H](O)[C@H](C)O2)[C@H](C)[C@@H](O[C@@H]2O[C@H](C)C[C@H](N(C)C)[C@H]2O)[C@](C)(O)CC(C)C(=O)C(C)[C@@H](O)[C@]1(C)O (stereo partly specified) [euspeclibcmpd2296],-0.138 (inactive)
6,COc1cc2c(cc1OC)-c1c(oc3cc(O)cc(O)c3c1=O)CO2 [euspeclibcmpd2244],-0.157 (inactive)
7,CC1(C)CC[C@]2(C)CC[C@]3(C)C(=CCC4[C@@]5(C)CC[C@H](O)C(C)(C)C5CC[C@]43C)C2C1 (stereo partly specified) [euspeclibcmpd1345],1.93 (inactive)
8,CC1C(=O)O[C@H]2CC34[C@H]5CC(C(C)(C)C)C36C(=O)C(O)O[C@H]6OC4(C(=O)O5)[C@@]12O (stereo partly specified) [euspeclibcmpd2300],-0.422 (inactive)
9,CC(C)CCCC(C)C1CCC2C3CC[C@H]4C[C@@H](O)CC[C@]4(C)C3CC[C@]12C (stereo partly drawn) [euspeclibcmpd2135],0.00623 (inactive)
10,CCOC(=O)C(CCc1ccccc1)NC(C)C(=O)N1CCCC1C(=O)O (stereo unspecified) [euspeclibcmpd421],0.166 (inactive)
11,NC(O)=NO [euspeclibcmpd156],0.197 (inactive)
12,CCC(=O)c1ccc(O)cc1 [euspeclibcmpd1262],0.156 (inactive)
13,CC(C)=CCC/C(C)=C/CO [euspeclibcmpd1453],2.94 (active)
14,C[C@@H]1CCC2[C@](C)(CO)[C@@H](O)CC[C@]2(C)[C@@]12CC[C@@](CO)(CCO)O2 (stereo partly drawn) [euspeclibcmpd1570],-0.216 (inactive)
15,N=C(N)N [euspeclibcmpd2417],-0.496 (inactive)
16,CCN(CCCc1ccccc1)CCCc1ccccc1 [euspeclibcmpd16],0.166 (inactive)
17,CCCCOc1cc(C(=O)OCCN(CC)CC)ccc1N [euspeclibcmpd809],16.2 (active)
18,CC(C)Cn1c(=O)n(C)c(=O)c2nc[nH]c21 [euspeclibcmpd1808],11.6 (active)
19,Cc1c(C(=O)O)c(O)cc2c(O)c3c(O)c(O)c(C4O[C@H](CO)[C@@H](O)[C@H](O)C4=O)c(O)c3c(O)c12 (stereo partly specified) [euspeclibcmpd1436],-0.693 (inactive)
20,CC(C)Cn1c(=O)n(C)c(=O)c2nc[nH]c21 [euspeclibcmpd2061],0.0284 (inactive)
21,C=C1C(=O)O[C@@H]2C[C@@]3(C)CCC[C@H](C)C3=C[C@H]12 [euspeclibcmpd1482],10.2 (active)
22,N#CCC(=O)NN [euspeclibcmpd1098],3.08 (active)

# Reference: the supplement of paper PMC10498489
